Sampled rows, rich in hits. Any-hit rate of the full collection: about 7.4%.
SMN2 splice enh – SMN2 splice variant enhancement; HEK293 SMN2-luciferase splicing reporter, luminescence, 30-36 h; Potency, µM (highest dose often 46.1 µM), for the others: top-dose activity change, positive = activation, actives largely listed as activators; actives 2.8% (n = 210,000); AID 1458; also: % of control where 0% means no effect; nearly all actives have a fitted effect of over 55% in size
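qHTS luciferase splicing reporter: luminescence rises when SMN2 exon 7 is included in transfected HEK293 cells. Compound exposure lasted 30-36 h at 37C, with 4.5 mM final sodium butyrate as control, followed by a ONE-Glo read.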
FLuc counter – counter-screen for miR-21 project: firefly luciferase inhibitors or activators; P08659; purified FLuc, Km substrates, luminescence inhibition; Potency, µM (top dose mostly 57.5 µM), for inactives: at the highest dose activity change, negative = inhibition, actives largely listed as inhibitors; actives 6.9% (n = 360,000);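 also: plate controls were vehicle for no effect and reference inhibitor for full effect; nearly all actives have a fitted effect of over 55% in size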
Target sequence (P08659 whole entry, looked up): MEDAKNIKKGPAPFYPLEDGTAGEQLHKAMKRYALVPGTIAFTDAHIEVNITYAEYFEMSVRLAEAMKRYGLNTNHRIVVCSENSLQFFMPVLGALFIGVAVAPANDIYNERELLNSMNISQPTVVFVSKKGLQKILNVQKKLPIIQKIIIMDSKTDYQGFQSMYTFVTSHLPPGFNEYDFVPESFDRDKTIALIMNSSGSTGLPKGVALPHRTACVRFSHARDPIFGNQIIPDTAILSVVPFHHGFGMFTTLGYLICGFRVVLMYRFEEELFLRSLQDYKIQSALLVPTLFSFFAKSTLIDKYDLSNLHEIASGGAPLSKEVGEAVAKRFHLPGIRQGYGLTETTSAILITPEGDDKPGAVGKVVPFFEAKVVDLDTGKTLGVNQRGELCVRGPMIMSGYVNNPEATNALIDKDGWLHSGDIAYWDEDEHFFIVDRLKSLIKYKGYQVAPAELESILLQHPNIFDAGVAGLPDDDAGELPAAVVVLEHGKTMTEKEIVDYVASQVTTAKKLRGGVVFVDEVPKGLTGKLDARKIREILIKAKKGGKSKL
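Purified P. pyralis luciferase (10nM final) with 10uM D-luciferin and 10uM ATP (Km levels) in 50mM Tris acetate pH 7.5, 10mM Mg acetate, 0.01% Tween-20, 0.05% BSA; qHTS 6-point titration, ~60 µM downward; luminescence read.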
ELG1 genotoxic – inducers of genotoxicity in HEK293T ELG1-luciferase cells; actives 1.3% (n = 330,000); AID 504466; HEK293T ELG1-luciferase reporter, luminescence, 16 h; Potency, µM (top dose mostly 46 µM), inactives show at the highest dose activity change, positive = activation, actives largely listed as activators; also: % of control where 0% means no effect; nearly all actives have a fitted effect of over 60% in size
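Cells (2,000/well) expressing the ELG1-luciferase fusion are dosed by pin tool and kept 16 hr at 37 °C, 5% CO2. Signal comes from ONE-Glo luciferase reagent after 30 min at room temperature.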
NPC1 prom act – activators of NPC1 promoter. actives 2.4% (n = 320,000). AID 485313. Potency, µM (highest dose often 9.22 µM), for the others: top-dose activation, hits mostly activators. Huh7 NPC1 promoter luciferase reporter, 24 h; also: % of control where 0% means no effect; nearly all actives have a fitted effect of over 60% in size
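Huh7 reporter cells (NPC1 promoter driving luciferase) are dosed with compound for 24 h at 37 °C, 5% CO2; luciferase detection reagent is then added and luminescence measured after 10 min at ambient temperature.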
Luc counter – Kinase-Glo luciferase inhibition (counter-screen) | AID 1379 | actives 0.28% (n = 200,000) | Kinase-Glo luciferase, ATP luminescence, 8 min | Potency, µM (top dose mostly 38.3 µM), for inactives: at the highest dose activity change, negative = inhibition, hits mostly inhibitors; also: % is scaled to controls: 0 for no effect and ±100 for the full control effect; nearly all actives have a fitted effect of over 60% in size
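Recombinant Kinase-Glo luciferase, 10 uM ATP (linear range), luciferin; imidazole pH 7.2 / KCl / MgCl2 / Tween / BSA buffer; 8 min RT; luminescence.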
Rab9 promoter act – activates the Rab9 promoter | Huh7 Rab9 promoter-luciferase reporter, luminescence, 24 h | actives 2.8% (n = 320,000) | Potency, µM (top dose mostly 9.22 µM), without a hit: at the top dose activation, negative = inhibition, usual class: activators | AID 485297; also: % of control where 0% means no effect; nearly all actives have a fitted effect of over 60% in size
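Promoter activation is measured as luciferase luminescence in Huh7 cells stably transfected with a Rab9 promoter–luciferase construct, following 24 h compound exposure at 37 °C and 10 min reagent incubation at ambient temperature.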
* marks the source's active call; other numbers are inactive results; ? = inconclusive; nt = no result given; [ ] = another dose, or the depositor's remark. Calls follow the shape of the dose curve; as a rule, active = well fitted curve in the direction sought with a large enough effect; inconclusive = small, poorly fitted or top-dose-only effect, or another doubt; inactive = no such curve, though single readings can be large; an effect the other way counts as inactive or inconclusive. Potency is read from the fitted curve at half-maximal effect.

SMILES	SMN2 splice enh	FLuc counter	ELG1 genotoxic	NPC1 prom act	Luc counter	Rab9 promoter act
Cc1c2cnn(-c3ccccc3)c(=O)c2c(C)n1CC(=O)NCc1ccccc1	-5.0%	-1.4%	nt	nt	nt	nt
c1ccc(CSCc2nc3ccccc3[nH]2)cc1	?	19µM*	?	?	-7.7%	2.51µM*
CC(NC(=O)COC(=O)C1(C)CC1(Cl)Cl)c1ccccc1 (stereo not drawn)	nt	6.6%	0.8%	2.0%	nt	-5.9%
CCOc1ccc(C(=O)OCC(=O)N2CCCC2)cc1	nt	-16.6%	?	19.8%	nt	29.9%
O=C(CCCn1c(=O)c2ccccc2n(CC(=O)Nc2cccc(Cl)c2)c1=O)NCc1ccc2c(c1)OCO2	5.3%	-1.9%	nt	nt	nt	nt
Clc1ccc(-c2csc(N3CCC(c4ccccc4)C3)n2)cc1 (stereo not drawn)	2.2%	2.69µM*	?	3.55µM*	-4.2%	3.55µM*
CCOCC(=O)Nc1nc2ccc(C)cc2s1	10µM*	9.53µM*	?	?	-8.2%	1.78µM*
O=C(Nc1ccc(F)cc1)c1ncn(-c2ccccc2)n1	14.1µM*	10.7µM*	nt	nt	nt	nt
O=C(Nc1ccc(F)c([N+](=O)[O-])c1)c1ccc2c(c1)OCCO2	21.9%	6.01µM*	9.9%	16.9%	-0.5%	?
N#C/C(=C/c1ccc(N2CCCCC2)cc1)c1cccc(F)c1	?	5.36µM*	18.4µM*	3.98µM*	-3.3%	3.16µM*
O=C1C2C3C=CC(C3)C2C(=O)N1c1ccc(-c2nc3ccccc3o2)cc1 (stereo not drawn)	12.6µM*	2.69µM*	1.84µM*	1.41µM*	-3.9%	1.41µM*
COC(=O)Cn1ncn2c(cc3oc(C)cc32)c1=O	?	15.1µM*	?	?	-1.7%	2.51µM*
CC1CC(C)CN(C(=O)COC(=O)c2ccc(Cl)nc2)C1 (stereo not drawn)	nt	3.4%	0.0%	0.8%	nt	-1.1%
COc1cccc(NC(=O)Cn2c(=O)n(CC(=O)NCc3ccc(C)cc3)c(=O)c3sccc32)c1	-11.1%	-5.2%	nt	nt	nt	nt
O=C(CCCOc1ccccc1)N1CCN(c2ccccc2)CC1	?	9.53µM*	9.2µM*	3.55µM*	-2.5%	2.82µM*
Nc1c(C(=O)N/N=C/c2ccccc2)cnn1-c1ccccc1	nt	5.36µM*	?	1.12µM*	nt	0.631µM*
Cc1ccc2nc(NC(=O)COC(=O)c3ccccn3)sc2c1	?	15.1µM*	0.0%	?	-1.7%	?
COc1ccc(NC(=O)C(=O)NCC2CCCN2S(=O)(=O)c2ccc(C)cc2)cc1 (stereo not drawn)	nt	0.3%	-1.0%	-14.9%	nt	-30.5%
Cc1ccc(NC(=O)O/N=C/c2ccc(Br)cc2)cc1	nt	?	3.4%	0.8%	nt	-0.1%
COc1ccccc1Nc1nc(N)nc(CSC(=S)N2CCCCC2)n1	nt	16.9µM*	13.8%	6.3%	nt	21.5%
CC1CCCN(C(=S)Nc2ccc(Nc3ccccc3)cc2)C1 (stereo not drawn)	nt	?	6.6%	28.1%	1.6%	3.55µM*
CN(C)S(=O)(=O)c1cccc(NC(=O)c2cc3ccccc3o2)c1	3.1%	8.49µM*	6.5%	29.6%	-1.7%	?
COc1ccc(/C=N/Nc2nnc(-c3ncc[nH]3)c3ccccc23)cc1	13.9%	0.338µM*	15.5%	2.82µM*	-26.5%	?
CC(OC(=O)/C=C/c1ccccc1)C(=O)Nc1ccc2c(c1)OCCO2 (stereo not drawn)	nt	0.3%	1.1%	-0.1%	nt	-3.7%
COc1ccc(OC)c(CNC(=O)c2cnc3c(C)cccn3c2=O)c1	nt	2.7%	nt	nt	nt	nt
SMILES	SMN2 splice enh	FLuc counter	ELG1 genotoxic	NPC1 prom act	Luc counter	Rab9 promoter act
COC(=O)c1ccccc1NC(=O)CNc1ccc(F)c(S(=O)(=O)N2CCOCC2)c1	nt	-1.2%	-1.1%	-0.6%	nt	0.5%
COc1ccc(N=Nc2nc(-c3ccccc3)c(-c3ccccc3)[nH]2)cc1	1.7%[1.84 µM]	9.53µM*	-8.3%	-0.1%	-0.9%	-3.6%
COc1cccc(/C=N/NC(=O)c2ccoc2C)c1	nt	10.7µM*	?	2.51µM*	nt	1.58µM*
Cn1ccnc1COc1ccc(C=O)cc1	nt	3.6%	-3.8%	-6.1%	nt	-0.9%
Cn1cccc1C(=O)C(=O)Nc1ccc(Cl)cc1	10µM*	1.9µM*	?	0.794µM*	?	0.501µM*
COC(=O)C1CCN(C(=O)CSc2nc3ccc(OC)cc3[nH]2)CC1	11.4%	0.3%	4.9%	15.0%	-1.1%	-1.8%
C/C(=N\Nc1cc(N2CCOCC2)ncn1)c1cccc([N+](=O)[O-])c1	11.2µM*	-18.1%	0.6%	17.6%	-4.6%	21.5%
CCCc1nn(C)c(C(=O)Nc2ccc(CC)cc2)c1Cl	5.4%	?	1.5%	0.7%	-2.7%	0.6%
COc1ccc(N2CCN(S(=O)(=O)CCNC(=O)COc3ccc(Cl)cc3)CC2)cc1	nt	1.1%	3.3%	-3.3%	nt	3.3%
Cc1nc2cc(-c3ccc(Br)cc3)[nH]n2c(=O)c1Cl	nt	9.53µM*	16.4µM*	?	nt	2.51µM*
Cc1cccc(NS(=O)(=O)c2ccc3c(c2)C(C)(C)C(=O)N3C)c1	nt	-2.7%	nt	nt	nt	nt
CCNC(=S)NNC(=O)c1cc(C2CC2)nc2ccccc12	-1.0%	12µM*	-1.5%	-0.7%	-1.6%	1.9%
COc1ccc(-c2noc(CSc3nnc(C)n3-c3cccc(C)c3)n2)cc1	-9.2%	4.1%	nt	nt	nt	nt
Cc1ccc(-c2nn[nH]n2)cc1	0.8%	?	0.8%	-4.9%	2.0%	-1.5%
CN=c1scc(-c2ccc([N+](=O)[O-])cc2)n1/N=C/c1ccco1	nt	?	?	?	-4.7%	0.398µM*
CN(C)C(CNC(=O)c1cc2ccccc2oc1=O)c1ccccc1 (stereo not drawn)	nt	15.1µM*	?	3.55µM*	nt	?
Clc1ccccc1Cn1nc(-c2ccccc2)nc1-c1ccccc1	-7.3%[1.84 µM]	-18.8%	1.5%	1.3%	-1.9%	-1.7%
O=C(C1CC(c2ccccc2O)=NO1)N1CCCCC1 (stereo not drawn)	0.159µM*	15.1µM*	13µM*	?	-8.1%	4.47µM*
O=C(CCOc1cccc(Br)c1)Nc1ccc(F)c(S(=O)(=O)N2CCOCC2)c1	nt	0.3%	-10.4%	-1.1%	nt	2.5%
CC(C)(C)N1C(=O)c2ccc(C(=O)Nc3cc(C(=O)O)cc(C(=O)O)c3)cc2C1=O	nt	2.3%	1.9%	-4.5%	nt	-0.3%
O=C(Nc1ccc(F)cc1F)c1cc(Cl)sc1Cl	nt	?	8.9%	0.9%	nt	10.9%
Cc1ccc(-c2cc(C(=O)Nc3ccccn3)c3ccccc3n2)o1	2.9%	10.7µM*	-12.5%	-0.9%	-1.1%	2.6%
